High-throughput results: PubChem, National Center for Advancing Translational Sciences (NCATS)
HCV inh – inhibitors of hepatitis C virus infection; hit rate 3.4% among 340,000; Potency, µM (doses to about 41.8 µM), actives largely listed as inhibitors; Huh7.5.1 HCVcc-Cre infection, luciferase reporter, 44 h
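Cells seeded at 1,000/well and cultured 4 h, then compounds added followed by HCVcc-Cre virus (~0.5 moi). After 44 h further culture, luciferase substrate was added, plates held 15 min at room temperature, and luminescence read for 15 sec.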
Vaccinia mCherry – vaccinia inhibition (mCherry reporter); AID 720579; Potency, µM (highest dose often 36.5 µM), actives largely listed as inhibitors; hit rate 0.63% among 310,000; Vaccinia virus mCherry reporter infection, fluorescence; calls by dose curve; tested in A549 cells; note: nearly all actives have a fitted effect of over 35% in size
Sm TGR block – S. mansoni TGR enzyme inhibition | Potency, µM (series often up to 114 µM), actives largely listed as inhibitors | purified TGR, DTNB reduction, TNB absorbance 405 nm | Q962Y6 | hit rate 3% among 360,000; note: nearly all actives have a fitted effect of over 60% in size
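Kinetic colorimetric format: TGR-catalysed, NADPH-driven DTNB reduction monitored via TNB absorbance. Enzyme dispensed at 20 nM; compound exposure 15 min at room temperature before reaction start.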
HCMV inh – human cytomegalovirus inhibition. hit rate 4.5% among 410,000. HFF cells, HCMV-luciferase reporter, 72 h; stronger effect = lower value. activity change, negative = inhibition, % at 57.5 µM; in the data active = activity change below about -60%; inconclusive = no clear call, values can overlap the other calls; inactive = above about -39%
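Two-dose cell screen: HFF monolayers treated with compounds and infected with luciferase-expressing HCMV at 1 PFU/cell, 72 h at 37C, then lysed for luciferase measurement.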
FMDV inh – antivirals against foot and mouth disease virus; FMDV antiviral cell-based qHTS; Potency, µM (top dose mostly 57.9 µM), most hits filed as inhibitors; hit rate 1.2% among 410,000; AID 1159524; calls by dose curve; tested in HEK293T cells; note: read-out not given here; nearly all actives have a fitted effect of over 45% in size
VACV Venus inh – inhibitors of vaccinia virus (Venus reporter). Vaccinia virus Venus reporter expression, fluorescence. Potency, µM (titrated, usually from 36.5 µM), most hits filed as inhibitors. hit rate 0.46% among 330,000; calls by dose curve; tested in A549 cells; note: nearly all actives have a fitted effect of over 30% in size
Large screens that a line does not name were inactive; ! = a repeat was not active. This is a sample that favours compounds with a hit; in the whole collection about 9.3% have one here. Unless noted, calls come from the whole dose curve; as a rule, active = well fitted curve in the direction sought with a large enough effect; inconclusive = small, poorly fitted or top-dose-only effect, or another doubt; inactive = no such curve, though single readings can be large; an effect the other way counts as inactive or inconclusive.

CC(=O)c1cccc(NC(=O)CSc2ccc(-c3ccc4c(c3)OCO4)nn2)c1	HCV inh 11µM
COC(=O)c1cccc(NS(=O)(=O)c2ccc(NC(C)=O)cc2)c1C	none (no result: Vaccinia mCherry, VACV Venus inh)
COc1ccc2nc(C)cc(Nc3ccccc3OC)c2c1	none (no result: HCV inh, Sm TGR block)
COc1ccc(-c2cc(C(F)(F)F)n3ncc(C(=O)N4CCCCC4c4cccnc4)c3n2)cc1 (stereo not given)	HCV inh inconclusive, HCMV inh inconclusive
CCCC1=Nc2cc(C(=O)NCCCOCC)ccc2Sc2ccccc21	HCV inh inconclusive, HCMV inh -82, VACV Venus inh inconclusive
CCOc1ccc(NC(=O)C2CCC(CNc3c(N4CCOCC4)c(=O)c3=O)CC2)cc1 (stereo not given)	none
CCOC(=O)c1cnc(-n2nc(C)cc2C)nc1Nc1ccccc1OC	none (no result: HCV inh, Vaccinia mCherry, HCMV inh, FMDV inh, VACV Venus inh)
C=CCc1cc(/C=N\NC(=O)CSc2nnc(CCCc3ccc(OC)c(C)c3)o2)cc(OC)c1O	none (no result: Vaccinia mCherry)
CCCOc1ccc(/C=N/Nc2ccccc2[N+](=O)[O-])c(O)c1	HCMV inh inconclusive, FMDV inh 11µM
O=[N+]([O-])c1ccc(SNc2ccccc2)c([N+](=O)[O-])c1	HCMV inh inconclusive (no result: Sm TGR block)
C/C(=N\NC(=S)Nc1ccccc1C)c1cc2ccccc2o1	HCV inh inconclusive, Vaccinia mCherry inconclusive, HCMV inh inconclusive
COc1cccc(OC)c1C(=O)N1CCNCC1	none
CCOc1ccc(N2CC(C(=O)NCCN3C(=O)S/C(=C/c4cccnc4)C3=O)CC2=O)cc1 (stereo not given)	none
Cc1cc(N2CCCCCC2)nc(-c2ccccc2O)n1	HCV inh 13µM (no result: Vaccinia mCherry)
C[C@]12CC[C@H](O)C[C@H]1CC[C@@H]1[C@@H]2CC[C@]2(C)[C@@H](C3=CC(=O)OC3)CC[C@]12O	HCV inh 2µM, Vaccinia mCherry inconclusive, HCMV inh -97.0, VACV Venus inh 1.12µM
CC(=O)Nc1ccc(S(=O)(=O)NC2(C(F)(F)F)NC(=O)N(c3ccccc3F)C2=O)cc1 (stereo not given)	none
NC(N)=N/N=C/c1ccc2cccc(OCc3ccccc3)c2n1	HCV inh 13µM, FMDV inh inconclusive
COc1cccc(NC(=O)CN(c2cccc(OC)c2)S(C)(=O)=O)c1	none
O=C(CC(=O)Nc1cccc(F)c1)Nc1cccc(F)c1	none
CCCCNC(=O)c1ccc2nc(-c3ccco3)c(-c3ccco3)nc2c1	Sm TGR block 7.9µM
O=C(O)CSC1CC(=O)N(c2ccc(Br)cc2)C1=O (stereo not given)	Sm TGR block 45µM (no result: Vaccinia mCherry, VACV Venus inh)
Cc1ccc(-c2nc(CS(=O)CC(=O)NCc3ccco3)c(C)o2)cc1 (stereo not given)	Sm TGR block 50µM
O=C(NC(=S)Nc1ccc2c(c1)OCO2)c1ccccc1	Sm TGR block 14µM
COc1ccc(CCNc2oc(COc3ccccc3F)nc2C#N)cc1OC	HCV inh inconclusive, Sm TGR block inconclusive
CCCCCNC(=O)C(C1CC1)n1c(=O)c(-c2ccccc2)nc2ccccc21 (stereo not given)	Vaccinia mCherry inconclusive, HCMV inh -69 (no result: HCV inh, Sm TGR block)
Cc1ccc(NC(=S)NCCc2ccc(S(N)(=O)=O)cc2)c(C)c1	none (no result: Sm TGR block)
COc1cc(C2CC(=O)c3c([nH]c(C(=O)OCCOC(C)C)c3C)C2)cc(OC)c1OC (stereo not given)	HCV inh inconclusive, HCMV inh -63, FMDV inh 11µM
O=C(/C=C/c1ccc(F)cc1)N1CCCN(C(=O)/C=C/c2ccc(F)cc2)CC1	none
COc1ccc(-c2csc(N(Cc3ccco3)C(=O)c3cccs3)n2)cc1	HCV inh inconclusive, Sm TGR block 13µM (no result: Vaccinia mCherry, VACV Venus inh)
O=C(CN1C(=O)NC2(CCCCC2)C1=O)Nc1ccccc1N1CCCCC1	none (no result: Vaccinia mCherry, VACV Venus inh)
Cc1nnc(SCC2=C(C(=O)O)N3C(=O)C(NC(=O)C(C)n4nc(C(F)(F)F)cc4C)C3SC2)s1 (stereo not given)	Sm TGR block 7.08µM
COc1ccc(C(=O)NC(=S)Nc2ccc(CN3CCCCC3)cc2)cc1Cl	Sm TGR block 40µM, HCMV inh inconclusive
CCOc1ccc(C(=O)Nc2ccc(-c3nc4cc(CC)ccc4o3)cc2)cc1	Vaccinia mCherry inconclusive, HCMV inh -74 (no result: HCV inh)
COc1cc(/C=N/Nc2nc(C)cc(C)n2)ccc1O	none (no result: HCV inh, Sm TGR block)
CN(C)CCC(=O)N1C/C(=C/c2ccccc2)C(=O)/C(=C\c2ccccc2)C1	HCV inh inconclusive, Vaccinia mCherry 8.9µM, HCMV inh -98, FMDV inh 8.9µM, VACV Venus inh 11µM (no result: Sm TGR block)
Cc1cc(C)n2nc(-c3sccc3-n3cccc3)cc2n1	FMDV inh inconclusive (no result: Vaccinia mCherry)
CCOC(=O)C1C(=O)C(C(=O)OCC)C(c2cccnc2)NC1c1cccnc1 (stereo not given)	Sm TGR block 25µM
CN(C(=O)COC(=O)CNC(=O)c1ccc(C(C)(C)C)cc1)c1c(N)n(Cc2ccccc2)c(=O)[nH]c1=O	none
CC(=O)N1CCC2(CCCN(c3cccc(-c4ccccc4)c3)C2)CC1	none (no result: HCV inh, Vaccinia mCherry, Sm TGR block, HCMV inh, VACV Venus inh)
Cc1cc(NC(=O)c2ccccc2)n(-c2nc3ccccc3[nH]2)n1	HCV inh inconclusive (no result: Vaccinia mCherry, VACV Venus inh)
CC(NCCC(Cc1ccccc1)c1ccco1)c1ccccc1 (stereo not given)	none
Cc1ccc(SCC2(O)CCN(S(=O)(=O)c3ccc(Cl)cc3)CC2)cc1	HCV inh inconclusive, FMDV inh inconclusive (no result: Vaccinia mCherry, VACV Venus inh)
O=C(CSc1nccn1Cc1ccc(F)cc1)NC1CCCC1	HCMV inh -65!
Cc1ccc(NC(=O)CSc2n[nH]c(C)c2[N+](=O)[O-])cc1C	HCMV inh -68.9
O=C(O)C1CCCC2CN3CCc4c([nH]c5ccccc45)C3C(O)C21 (stereo not given)	HCMV inh -72
CCOc1ccccc1C(=O)Nc1nccs1	HCV inh 5.62µM (no result: Vaccinia mCherry)
CCc1ccc(N(C(=O)c2snc(C(N)=O)c2N)C(C(=O)NC2CCCC2)c2ccco2)cc1 (stereo not given)	HCV inh inconclusive, HCMV inh inconclusive
Nc1nn(-c2ccccc2)nc1C(=O)OCc1ccccc1	none
CCOc1ccc(N2C(=O)CC(N)C2=O)cc1 (stereo not given)	HCV inh 5µM, Sm TGR block 3.5µM (no result: Vaccinia mCherry)
COc1ccc(OC)c(NC(=O)c2nc(S(=O)(=O)Cc3ccccc3)ncc2Cl)c1	HCV inh inconclusive, Sm TGR block 3.2µM, HCMV inh -99, FMDV inh 7.1µM
CCOc1ccccc1NC(=O)C1CC2CCCC(C1)C2=O (stereo not given)	HCV inh inconclusive (no result: Vaccinia mCherry, VACV Venus inh)
Oc1cc(O)cc(O)c1	none (no result: HCV inh, Vaccinia mCherry, Sm TGR block, FMDV inh, VACV Venus inh)
OCCN1CCN(c2nc(NCc3ccco3)c3ccccc3n2)CC1	HCV inh inconclusive (no result: Vaccinia mCherry)
CC(=O)Nc1cc(-c2cccc(C(=O)NCCN(C)C)c2)cn2c(-c3cccc(C(F)(F)F)c3)cnc12	Vaccinia mCherry inconclusive, HCMV inh -99.6, VACV Venus inh inconclusive (no result: HCV inh, Sm TGR block)
CCCCN(CC)C(=O)C1CCC(=O)N(c2ccc(OC)cc2)C1c1ccc(OC)c(OC)c1 (stereo not given)	none (no result: Vaccinia mCherry, Sm TGR block, HCMV inh, VACV Venus inh)
O=C(c1ccc(F)cc1)N1CCC(c2nc(-c3ccc(S(=O)(=O)N4CCCC4)cc3)no2)CC1	Vaccinia mCherry inconclusive, FMDV inh inconclusive, VACV Venus inh inconclusive (no result: HCV inh)
COc1ccc(/C=N/Nc2cc(C)nc3ccc(Br)cc23)cc1	HCV inh 6.3µM, Vaccinia mCherry inconclusive, HCMV inh -98
O=C(O)C1=C[C@@H](C2CC2)C[C@@H](OCc2ccc(CO)cc2)O1	none
